# Data: PubChem BioAssay (NCATS)
# Unmarked numbers belong to inactive results. Inconclusive results are not listed. Entries that show only a call come without a potency. Active and inactive are the calls of the source. Unless noted, calls come from the whole dose curve; as a rule, active = well fitted curve in either direction with a large enough effect (not every such curve was filed as active); inconclusive = small, poorly fitted or top-dose-only effect, or another doubt; inactive = flat fitted curve, though single readings scatter.
# Columns and labels:
# [1] = AP1 Signaling Pathway (AID 357); details: ME-180 AP-1-bla reporter, EGF-induced, beta-lactamase ratio, 5 h; at 7.69 µM (top of the series) unless noted
# How it was run: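 Titration-series screen for positive or negative modulators of EC50 EGF-induced signaling in ME-180 cells carrying an AP-1-driven beta-lactamase reporter. After 5 hours at 37 degrees Celsius, CCF4 460nm/530nm emission ratio gave %Activity; AC50 values derived.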
# [2] = NFAT Signaling Pathway (AID 444); details: Jurkat NFAT-bla M1, carbachol, beta-lactamase ratio, 5 h; at 7.69 µM (top of the series) unless noted;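 note: carbachol stimulus at about its EC50 of 1 µM final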
# How it was run: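 Jurkat cells with NFAT-driven β-lactamase reporter and co-expressed M1 receptor, stimulated with carbachol (final 1 uM, ~EC50), compound titration, 5 h at 37 °C. CCF4 loaded 1 h at RT; 460/530 nm ratio gave %activity and AC50.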
# [3] = Stat Signaling Pathway (AID 446); details: ME-180 SIE beta-lactamase reporter, IL-6 stimulated, 5 h; at 7.69 µM (top of the series) unless noted;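 note: ME-180 cervical cancer cells given 40 pM IL-6 alongside compound; SIE-controlled beta-lactamase reporter measured as 460/530 nm FRET emission ratio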
# How it was run: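 Overnight-plated ME-180 cells bearing a STAT Inducible Element beta-lactamase reporter; 5 h co-exposure to compound and 40 pM IL-6; values normalized to 300 pM IL-6 and 125 nM JAK inhibitor controls.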
# [4] = molecular target: Glucocorticoid receptor (Homo sapiens) (UniProt P04150); experiment: GR-GFP Redistribution (AID 450;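 active = compounds whose dose series gives a full or clear partial fitted curve of increased nuclear translocation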; note: potency is the fitted concentration of half-maximal effect); details: U2OS GR-GFP nuclear translocation, laser cytometry, 2 h
# Chain of Glucocorticoid receptor (Homo sapiens) (P04150 whole entry, looked up, the tested form may be a part): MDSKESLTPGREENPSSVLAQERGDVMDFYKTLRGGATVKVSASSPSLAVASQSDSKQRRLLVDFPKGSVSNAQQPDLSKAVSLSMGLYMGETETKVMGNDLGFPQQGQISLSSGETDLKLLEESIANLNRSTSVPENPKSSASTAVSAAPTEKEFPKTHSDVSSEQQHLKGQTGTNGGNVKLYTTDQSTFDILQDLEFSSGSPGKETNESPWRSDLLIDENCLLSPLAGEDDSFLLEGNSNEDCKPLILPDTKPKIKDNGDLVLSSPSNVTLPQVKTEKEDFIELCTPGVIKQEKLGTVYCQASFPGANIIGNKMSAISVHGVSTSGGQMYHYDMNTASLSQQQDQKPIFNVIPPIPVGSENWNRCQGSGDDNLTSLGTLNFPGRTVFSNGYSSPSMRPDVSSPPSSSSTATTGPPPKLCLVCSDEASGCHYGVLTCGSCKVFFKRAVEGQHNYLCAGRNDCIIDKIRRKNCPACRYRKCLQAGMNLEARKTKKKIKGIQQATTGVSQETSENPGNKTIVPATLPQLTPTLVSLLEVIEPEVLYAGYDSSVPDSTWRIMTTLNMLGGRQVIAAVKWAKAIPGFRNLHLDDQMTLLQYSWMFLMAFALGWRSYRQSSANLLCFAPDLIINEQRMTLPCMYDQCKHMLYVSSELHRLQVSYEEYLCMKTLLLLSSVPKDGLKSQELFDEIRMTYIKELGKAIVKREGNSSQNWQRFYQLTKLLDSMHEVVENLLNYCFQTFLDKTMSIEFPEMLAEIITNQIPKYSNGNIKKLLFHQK
# [5] = molecular target: Glucocorticoid receptor (Homo sapiens) (UniProt P04150); experiment: GR-EFC Redistribution (AID 451; calls by dose curve; note: potency is the fitted concentration of half-maximal effect); details: CHO-K1 GR-EFC translocation, beta-gal luminescence, 2 h
# How it was run: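 CHO-K1 cells expressing nuclear EA and GR-ED fragments of b-gal; compounds titrated up to 46 uM final, 2 h at 37 C. GR nuclear translocation read as complemented b-gal luminescence after 1 h RT detection.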
# [6] = molecular target: Mitogen-activated protein kinase 10 (Mus musculus) (UniProt Q61831); experiment: JNK3 AlphaScreen Assay (AID 530);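 note: kinase came from lysate of stimulated human HepG2 cells; signal reports phosphorylation of biotinylated GST-cJun 1-79 at Ser73 with 10 µM ATP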
# How it was run: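 Activity was read by AlphaScreen after JNK3-containing HepG2 lysate (cytokine pre-activated) phosphorylated biotinylated GST-cJun with 10 uM ATP at room temperature. Phospho-Ser73 cJun antibody with Protein-A acceptor beads provided detection.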
# [7] = molecular target: 3',5'-cyclic-AMP phosphodiesterase 4B (Homo sapiens) (UniProt Q07343); experiment: qHTS Assay for Inhibitors of PDE-IV (AID 607; active = well fitted activation curve with a large enough effect in the main read-out, with a control signal flat, not every such curve was filed as active)
# Chain of 3',5'-cyclic-AMP phosphodiesterase 4B (Homo sapiens) (Q07343 whole entry, looked up): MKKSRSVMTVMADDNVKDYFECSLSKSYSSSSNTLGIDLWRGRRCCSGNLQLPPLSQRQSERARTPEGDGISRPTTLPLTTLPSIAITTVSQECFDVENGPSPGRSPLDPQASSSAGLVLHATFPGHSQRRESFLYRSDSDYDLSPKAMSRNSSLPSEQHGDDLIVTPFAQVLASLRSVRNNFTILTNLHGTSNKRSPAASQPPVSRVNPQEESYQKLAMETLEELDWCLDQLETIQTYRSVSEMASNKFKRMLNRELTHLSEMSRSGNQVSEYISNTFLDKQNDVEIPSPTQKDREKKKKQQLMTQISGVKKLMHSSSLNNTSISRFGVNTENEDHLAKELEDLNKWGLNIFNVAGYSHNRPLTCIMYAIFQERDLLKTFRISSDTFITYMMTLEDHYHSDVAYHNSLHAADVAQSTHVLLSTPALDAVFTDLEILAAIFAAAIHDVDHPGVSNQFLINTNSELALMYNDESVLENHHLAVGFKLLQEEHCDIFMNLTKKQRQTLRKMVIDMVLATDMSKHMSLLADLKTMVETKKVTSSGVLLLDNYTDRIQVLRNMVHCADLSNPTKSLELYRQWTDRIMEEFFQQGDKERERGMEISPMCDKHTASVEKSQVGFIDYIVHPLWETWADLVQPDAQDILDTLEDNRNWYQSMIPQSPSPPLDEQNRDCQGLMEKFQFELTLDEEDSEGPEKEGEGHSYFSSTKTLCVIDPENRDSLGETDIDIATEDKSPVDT
# How it was run: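 Live HEK293 cells with a modified cyclic nucleotide-gated (CNG) channel report intracellular cAMP via membrane-potential dye fluorescence (ex 535/em 590 nm). Endogenous PDE-IV was targeted. Compounds were tested at up to 22.9 uM final; RO 20-1724 100 uM served as control.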
# [8] = qHTS Assay for Identification of Small Molecule Agonists for Thrombopoietin (TPO) Signaling Pathway (AID 917; active = well fitted curve in the direction sought with a large enough effect; an effect the other way counts as inactive or inconclusive)
# How it was run: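 Stimulation at the TPO EC50 (26 pM final) was used to detect activators. Ba/F3 mouse cells bearing human TPO receptor and a luciferase reporter under the Glycoprotein IIb promoter were exposed to compounds for 24 hrs at 37 C.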
# [9] = molecular target: Pyruvate kinase (Leishmania mexicana) (UniProt Q27686); experiment: qHTS Validation Assay for Inhibitors of Leishmania Mexicana Pyruvate Kinase (AID 945; active = well fitted curve in the direction sought with a large enough effect; an effect the other way counts as inactive or inconclusive)
# Chain of Pyruvate kinase (Leishmania mexicana) (Q27686 2-499 E452W): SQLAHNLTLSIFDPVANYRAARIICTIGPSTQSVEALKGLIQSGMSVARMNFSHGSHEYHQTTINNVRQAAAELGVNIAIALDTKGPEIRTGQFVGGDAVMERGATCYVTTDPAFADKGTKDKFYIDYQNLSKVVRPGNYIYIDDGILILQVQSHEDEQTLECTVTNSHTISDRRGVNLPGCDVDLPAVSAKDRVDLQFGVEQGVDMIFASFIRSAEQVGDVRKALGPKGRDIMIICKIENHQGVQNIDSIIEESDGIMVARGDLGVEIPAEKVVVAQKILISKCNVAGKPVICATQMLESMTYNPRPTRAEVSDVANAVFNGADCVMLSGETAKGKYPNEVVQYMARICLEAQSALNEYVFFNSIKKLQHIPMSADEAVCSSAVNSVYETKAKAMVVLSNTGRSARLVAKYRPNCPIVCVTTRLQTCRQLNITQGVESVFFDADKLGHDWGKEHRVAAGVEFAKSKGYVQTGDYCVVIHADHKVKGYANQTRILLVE
# How it was run: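 Luminescent ATP detection (PKLight) after a 1 h room-temperature reaction of 0.2 nM LmPYK E451W mutant with 0.5 mM PEP and 0.1 mM ADP at pH 7.2. Activity is normalized to DMSO-only control wells.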
# [10] = molecular target: Pyruvate kinase PKM (Homo sapiens) (UniProt P14618); experiment: qHTS Assay for Activators of Human Muscle Pyruvate Kinase (AID 954; active = well fitted curve in the direction sought with a large enough effect, not every such curve was filed as active)
# Chain of Pyruvate kinase PKM (Homo sapiens) (P14618 whole entry, looked up): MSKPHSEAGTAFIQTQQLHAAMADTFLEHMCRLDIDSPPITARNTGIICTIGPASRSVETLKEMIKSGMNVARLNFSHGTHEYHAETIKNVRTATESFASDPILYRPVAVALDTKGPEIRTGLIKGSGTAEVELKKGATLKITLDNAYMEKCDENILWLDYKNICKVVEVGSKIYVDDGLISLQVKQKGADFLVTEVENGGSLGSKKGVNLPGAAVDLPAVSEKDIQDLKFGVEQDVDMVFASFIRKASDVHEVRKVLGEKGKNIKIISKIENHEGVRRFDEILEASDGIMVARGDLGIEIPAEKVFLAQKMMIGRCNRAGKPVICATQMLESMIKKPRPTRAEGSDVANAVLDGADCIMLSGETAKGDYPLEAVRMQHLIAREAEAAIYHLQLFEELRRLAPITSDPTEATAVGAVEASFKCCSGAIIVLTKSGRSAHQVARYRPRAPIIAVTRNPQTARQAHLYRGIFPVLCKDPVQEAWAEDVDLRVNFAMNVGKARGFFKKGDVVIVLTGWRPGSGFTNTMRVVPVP
# How it was run: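 Screening used highly purified human pyruvate kinase M2 under submaximal activity, with PEP at its Km and ADP below Km. After an hour at room temperature, ATP was read by luciferase luminescence.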
# [11] = molecular target: Alpha-galactosidase A (Homo sapiens) (UniProt P06280); experiment: Counterscreen for Glucocerebrosidase Inhibitors: qHTS Assay for Human alpha-Galactosidase at pH 4.5 (AID 992; active = well fitted curve in the direction sought with a large enough effect; an effect the other way counts as inactive or inconclusive)
# Chain of Alpha-galactosidase A (Homo sapiens) (P06280 whole entry, looked up): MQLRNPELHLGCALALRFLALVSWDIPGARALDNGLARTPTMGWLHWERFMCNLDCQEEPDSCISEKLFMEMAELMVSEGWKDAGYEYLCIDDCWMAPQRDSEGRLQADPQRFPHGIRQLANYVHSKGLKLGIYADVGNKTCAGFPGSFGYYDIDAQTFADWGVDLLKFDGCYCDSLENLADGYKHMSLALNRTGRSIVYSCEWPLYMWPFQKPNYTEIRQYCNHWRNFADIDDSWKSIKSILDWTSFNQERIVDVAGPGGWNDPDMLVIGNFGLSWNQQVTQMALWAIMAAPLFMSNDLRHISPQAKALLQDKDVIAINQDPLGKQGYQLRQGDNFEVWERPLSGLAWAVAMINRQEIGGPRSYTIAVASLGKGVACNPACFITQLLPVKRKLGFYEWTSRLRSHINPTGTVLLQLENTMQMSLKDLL
# How it was run: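 Each compound is preincubated briefly with 2 nM enzyme before substrate addition (80 uM); plates then sit 20 min at ambient temperature, are quenched with 1M NaOH/1M glycine, and read fluorometrically.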
# [12] = molecular target: alpha-glucosidase (Oryza sativa, rice) (UniProt Q653V4); experiment: Counterscreen for Glucocerebrosidase Inhibitors: qHTS Assay for Rice alpha-Glucosidase at pH 5.0 (AID 997; active = well fitted curve in the direction sought with a large enough effect; an effect the other way counts as inactive or inconclusive)
# How it was run: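 Endpoint fluorogenic assay at pH 5.0: compounds (0.7 nM to 77 uM) titrated against 4 nM rice enzyme and 400 uM 4-MU-alpha-glucoside for 20 min at room temperature; NaOH/glycine stop, read ex 365/em 440 nm, Hill-fitted AC50.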
# [13] = molecular target: Cytochrome P450 1A2 (Homo sapiens) (UniProt P05177); experiment: p450-cyp1a2 (AID 410; calls by dose curve; note: potency is the fitted concentration of half-maximal effect)
# Chain of Cytochrome P450 1A2 (Homo sapiens) (P05177 whole entry, looked up): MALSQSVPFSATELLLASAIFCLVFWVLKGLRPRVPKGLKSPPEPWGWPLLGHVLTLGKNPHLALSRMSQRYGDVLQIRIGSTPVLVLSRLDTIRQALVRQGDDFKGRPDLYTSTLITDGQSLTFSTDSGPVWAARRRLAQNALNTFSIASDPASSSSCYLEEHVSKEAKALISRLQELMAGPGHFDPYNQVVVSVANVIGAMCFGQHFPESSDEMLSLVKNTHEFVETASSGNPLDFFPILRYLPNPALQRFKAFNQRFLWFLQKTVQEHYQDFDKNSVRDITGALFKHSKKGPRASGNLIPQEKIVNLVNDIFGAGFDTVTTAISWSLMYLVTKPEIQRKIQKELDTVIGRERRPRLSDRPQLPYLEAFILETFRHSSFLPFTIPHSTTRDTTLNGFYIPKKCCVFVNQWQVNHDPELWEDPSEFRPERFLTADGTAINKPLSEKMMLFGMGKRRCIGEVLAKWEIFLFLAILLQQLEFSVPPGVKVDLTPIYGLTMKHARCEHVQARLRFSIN
# How it was run: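 O-Demethylation of luciferin 6' methyl ether by human CYP1A2 is monitored as luciferase luminescence. Substrate sits at Km (100uM); enzyme is 20nM. Values are scaled to 57 uM furafylline as maximal inhibition.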
# [14] = molecular target: Guanine nucleotide-binding protein G(i) subunit alpha-1 (Homo sapiens) (UniProt P63096); experiment: qHTS Assay for Inhibitors of RGS12 GoLoco Motif Activity (Green Fluorophore) (AID 879; active = well fitted curve in the direction sought with a large enough effect; an effect the other way counts as inactive or inconclusive;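 note: negative values mean loss of peptide binding seen as reduced polarization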)
# Chain of Guanine nucleotide-binding protein G(i) subunit alpha-1 (Homo sapiens) (P63096 whole entry, looked up): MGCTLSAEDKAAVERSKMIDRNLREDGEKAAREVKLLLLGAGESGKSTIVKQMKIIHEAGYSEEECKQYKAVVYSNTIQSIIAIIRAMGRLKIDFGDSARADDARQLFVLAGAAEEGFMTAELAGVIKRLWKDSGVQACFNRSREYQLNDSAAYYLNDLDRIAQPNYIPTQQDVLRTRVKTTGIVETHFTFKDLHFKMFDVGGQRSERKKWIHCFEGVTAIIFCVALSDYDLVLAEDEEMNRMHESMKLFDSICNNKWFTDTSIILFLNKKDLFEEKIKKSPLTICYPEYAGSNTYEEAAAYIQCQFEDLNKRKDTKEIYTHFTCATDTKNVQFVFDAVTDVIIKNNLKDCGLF
# How it was run: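 A drop in FITC polarization marked displacement of the FITC-tagged RGS12 GoLoco peptide (10 nM) from Gαi1 (50 nM). Compounds were incubated 10 min at room temperature in Tris pH 7.5 buffer containing 150 mM NaCl, 0.1 mM GDP and 0.05% NP40; unlabeled peptide titration served as control.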
# [15] = molecular target: Muscarinic acetylcholine receptor M1 (Rattus norvegicus) (UniProt P08482); experiment: qHTS Assay for Antagonists of Acetylcholine Muscarinic M1 Receptor: Measurement of IP-One Response (AID 944; active = well fitted curve in the direction sought with a large enough effect; an effect the other way counts as inactive or inconclusive; note: nearly all actives have a fitted effect of over 75% in size; note: potency is the fitted concentration of half-maximal effect)
# Chain of Muscarinic acetylcholine receptor M1 (Rattus norvegicus) (P08482 whole entry, looked up): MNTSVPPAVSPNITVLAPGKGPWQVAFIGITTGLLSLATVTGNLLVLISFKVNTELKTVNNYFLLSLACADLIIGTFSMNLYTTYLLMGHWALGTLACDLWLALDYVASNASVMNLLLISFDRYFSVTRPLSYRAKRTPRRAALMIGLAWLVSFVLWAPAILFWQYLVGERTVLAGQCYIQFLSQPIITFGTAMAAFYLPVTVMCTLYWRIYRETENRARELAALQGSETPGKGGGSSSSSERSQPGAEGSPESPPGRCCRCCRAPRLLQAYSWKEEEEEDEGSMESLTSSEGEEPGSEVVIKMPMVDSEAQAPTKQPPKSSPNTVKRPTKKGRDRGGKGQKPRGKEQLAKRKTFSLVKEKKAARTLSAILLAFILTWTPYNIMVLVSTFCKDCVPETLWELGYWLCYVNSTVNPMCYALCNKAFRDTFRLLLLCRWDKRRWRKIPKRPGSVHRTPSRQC
# How it was run: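 Antagonist mode with rat M1 receptor transfected into CHO cells. Compound is added first for 10 min, carbachol at its EC80 follows for 30 min, and lysis reagents then allow TR-FRET detection of accumulated IP1.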
# [16] = molecular target: Cytochrome P450 3A4 (Homo sapiens) (UniProt P08684); experiment: qHTS Assay for Activators of Cytochrome P450 3A4 (AID 885; active = well fitted curve in the direction sought with a large enough effect; an effect the other way counts as inactive or inconclusive; note: nearly all actives have a fitted effect of over 65% in size)
# Chain of Cytochrome P450 3A4 (Homo sapiens) (P08684 whole entry, looked up): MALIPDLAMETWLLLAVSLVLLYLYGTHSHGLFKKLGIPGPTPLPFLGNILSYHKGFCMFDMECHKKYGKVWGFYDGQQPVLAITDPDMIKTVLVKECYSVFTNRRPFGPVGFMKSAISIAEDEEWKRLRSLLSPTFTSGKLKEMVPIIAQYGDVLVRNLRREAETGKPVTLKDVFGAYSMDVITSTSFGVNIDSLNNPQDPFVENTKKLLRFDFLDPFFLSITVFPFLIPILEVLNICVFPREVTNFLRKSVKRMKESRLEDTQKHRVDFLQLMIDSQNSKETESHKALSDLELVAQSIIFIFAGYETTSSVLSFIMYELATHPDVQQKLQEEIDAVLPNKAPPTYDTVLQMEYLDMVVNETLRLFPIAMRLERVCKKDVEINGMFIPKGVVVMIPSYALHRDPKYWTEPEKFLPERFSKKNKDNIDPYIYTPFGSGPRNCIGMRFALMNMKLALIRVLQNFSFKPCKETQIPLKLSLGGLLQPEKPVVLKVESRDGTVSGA
# How it was run: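 Using 20nM recombinant human CYP3A4 in potassium phosphate (200mM), substrate Luciferin-PPXE at 25uM, luminescent luciferin detection followed a 60-min RT NADPH reaction; data scaled to 57 uM ketoconazole.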
# [17] = qHTS Assay for Identification of Small Molecule Antagonists for NFkB Signaling Pathway (AID 895; active = well fitted inhibition curve with a large enough effect in the signal ratio, with a control signal flat, not every such curve was filed as active; the % refers to the signal ratio)
# How it was run: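 ME-180 NFkB-bla cells (beta-lactamase under NFkB response element), plated overnight, treated with compound then 10 pM TNF alpha (about EC50) for 5 hrs at 37 C. LiveBLAzer FRET read at 460/530 nm emission, 405 nm excitation.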
# [18] = molecular target: Cytochrome P450 2C19 (Homo sapiens) (UniProt P33261); experiment: qHTS Assay for Inhibitors and Substrates of Cytochrome P450 2C19 (AID 899; active = well fitted curve in the direction sought with a large enough effect; an effect the other way counts as inactive or inconclusive; note: nearly all actives have a fitted effect of over 60% in size)
# How it was run: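 Signal comes from luciferase acting on luciferin released by CYP2C19-mediated hydroxylation of Luciferin-H EGE, 10uM (KM). Assay mix: 5nM enzyme, 50mM KPO4; 60 min at 37C with NADPH regeneration. Data normalized against 57uM ketoconazole.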
# [19] = molecular target: Muscarinic acetylcholine receptor M1 (Rattus norvegicus) (UniProt P08482); experiment: qHTS Assay for Antagonists of Acetylcholine Muscarinic M1 Receptor: Kinetic Measurement of Intracellular Calcium Response (AID 943; active = well fitted curve in the direction sought with a large enough effect; an effect the other way counts as inactive or inconclusive; note: potency is the fitted concentration of half-maximal effect; nearly all actives have a fitted effect of over 75% in size)
# How it was run: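 Antagonism is measured as inhibition of the carbachol-evoked calcium rise in CHO cells transfected with rat M1. Cells are dye-loaded, exposed to compound for 10 min, then stimulated with 100 nM carbachol (EC80).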
SMILES,"activity change, negative = inhibition [1]","activity change, negative = inhibition [2]","activity, negative = inhibition [3]",Potency [4] [µM],Potency [5] [µM],Potency [6],Potency [7],outcome [8],outcome [9],outcome [10],outcome [11],Potency [12],Potency [13],outcome [14],Potency [15],Potency [16],Potency [17],Potency [18],Potency [19]
S=C1NCN2CCN(CC2)CNC(=S)C(=S)NCN2CCN(CC2)CNC1=S,3.32%,-3.6%,3.07%,> 46,> 9.22,inactive,inactive,,,,,,,,,,,,
CN[C@@H](CC(C)C)C(=O)N[C@@H]1C(=O)N[C@H](CC(N)=O)C(=O)N[C@H]2C(=O)N[C@H]3C(=O)N[C@H](C(=O)N[C@H](C(=O)O)c4cc(O)cc(O)c4-c4cc3ccc4O)[C@H](O)c3ccc(c(Cl)c3)Oc3cc2cc(c3O[C@@H]2O[C@@H](CO)[C@@H](O)[C@@H](O)[C@H]2O[C@H]2C[C@](C)(N)[C@H](O)[C@H](C)O2)Oc2ccc(cc2Cl)[C@@H]1O,-0.977% [at 38 µM],0.625% [at 38 µM],4.5% [at 38 µM],> 46,> 46,inactive,inactive,inactive,inactive,inactive,inactive,inactive,,,,,,,
COC(=O)[C@](C)(N)Cc1ccc(O)cc1,9.7% [at 38 µM],,-6.8% [at 38 µM],> 46,> 46,inactive,inactive,inactive,inactive,inactive,inactive,inactive,inactive,inactive,inactive,,,,
CS(=O)(=O)Nc1ccc(Nc2c3ccccc3nc3ccccc23)cc1,0.883%,,25.9%,> 46,> 9.22,inactive,inactive,,,,,,3.98 µM (active),,,,,,
C[C@@H]1CC[C@H]2[C@H](C)[C@H]3[C@H](C[C@H]4[C@@H]5CC=C6C[C@@H](O)CC[C@@]6(C)[C@@H]5C[C@@H](O)[C@]34C)N2C1,-4.34%,,-3.84%,> 46,> 9.22,inactive,inactive,,,,,,,,,,,,
CN1CCN(CCCNN)CC1,3.15%,0.682%,1.99%,> 46,> 9.22,inactive,inactive,,,,,,,,,,,,
C[C@@H](COc1ccc(/C=C\c2ccccc2)cc1)[N+](C)(C)C,-11.9% [at 38 µM],,-2.8% [at 38 µM],> 46,> 46,inactive,inactive,inactive,inactive,inactive,inactive,inactive,inactive,inactive,7.08 µM (active),inactive,inactive,inactive,4.47 µM (active)
